# Assay outcomes from PubChem BioAssay.
# This is a sample that favours compounds with a hit; in the whole collection about 3.4% have one here.
# HSF1 inhib = HSF1 inhibition | activity change, negative = inhibition, % at 7.5 µM (by protocol) | NIH3T3-HGL HSE-luciferase, MG132-induced, luminescence 8 h; hits give low values | AID 2098 | hit rate 0.77% among 300,000;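 active = more than half of replicate wells show activity change below -50%, luminescence cut by over half; inconclusive = some wells, but at most half, below -50%; inactive = no replicate well below -50%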;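 also: luciferase reports HSF-1 transcriptional activity via heat shock element; 0% = median of DMSO wells and -100% = zero luminescence signal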
# HSF1 activator = increases HSF-1 driven luciferase reporter signal | NIH3T3-HGL HSF-1 luciferase reporter, MG132, 8 h; 100% = twice DMSO control signal | activation, % at 9 µM | hit rate 1.7% among 300,000 | AID 504408;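 active = mean replicate activation of at least 50% with a set share of replicates each reaching 50%; inconclusive = only one of those two conditions met; inactive = mean below 50% and too few replicates reaching it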;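 also: 0% = median of the neutral control wells and 100% = twice that signal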
# Vif inh = blocks HIV Vif function | HEK293T cells, Vif self-association by quenched fluorescence, imaging, 24 h | inhibition, % at 7.49 µM | hit rate 0.35% among 340,000 | AID 602346; in the data active = inhibition above about 50%, passing the limit was not always enough; inconclusive = no clear call, values can overlap the other calls; inactive = below about 31%
# esBAF inh = SWI/SNF esBAF complex inhibition | AID 602393 | mouse ES cells, Bmi1-luciferase knock-in reporter, 24 h; 100% = twice the neutral-well signal | reporter increase, % at 12.5 µM | hit rate 2% among 350,000; in the data active = activation above about 40%; inconclusive = no clear call, values can overlap the other calls;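 also: 0% = median of the plate's neutral control wells and 100% = double that signal; a rise in the Bmi1 reporter signal indicates esBAF inhibition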
# An asterisk follows results filed as active; ? = inconclusive; . = no result shown.
SMILES,HSF1 inhib,HSF1 activator,Vif inh,esBAF inh
c1ccc(C2=Nc3ccccc3SC2c2nc3ccccc3[nH]2)cc1 (stereo unspecified),37,84*,.,.
COc1ccc(-c2cc3nc(C)c(C)c(N4CCN(C(=O)c5ccoc5)CC4)n3n2)cc1,.,.,-8,4
CCC(CO)Oc1cc(NCc2ccc(O)cc2)c2ncn(C(C)C)c2c1 (stereo unspecified),.,.,2,-4
O=C(c1ccccc1)c1cccc(NC(=O)c2ccco2)c1,16,21,.,66*
C[C@@H]1CN([C@@H](C)CO)C(=O)c2cc(NC(=O)Cc3ccccc3)ccc2O[C@@H](C)CCCCO[C@@H]1CN(C)S(=O)(=O)c1cccs1,.,.,.,1
Cc1ccc(-c2[nH]ncc2C(=O)c2ccc(Br)cc2)c(O)c1,15,71*,-12,.
O=C(O)c1cccnc1Sc1ccccc1,18,72*,-3,.
Cn1nnnc1SCc1csc(Nc2ccccc2)n1,7,0,-5,?
CO[C@H]1CN(C)C(=O)c2ccc(NC(C)=O)cc2OC[C@@H](C)N(Cc2cccnc2)C[C@H]1C,.,.,.,-4
O=C1CC(c2cccc([N+](=O)[O-])c2)c2c(ccc3ccccc23)N1 (stereo unspecified),25,53*,.,9
COCc1cc(=O)[nH]c(SCCS(=O)(=O)c2ccc(Cl)cc2Cl)n1,88,78*,0,-10
Cc1ccc(CNC(=O)CN(C2CCCCC2)S(C)(=O)=O)cc1,-3,4,6,-5
Cc1[nH]nc(C(F)(F)F)c1CCC(=O)NC1CCCCCC1,.,.,59*,-5
CCOCC(=O)Nc1cc(C(=O)Nc2ccccc2)ccc1Cl,8,29,-3,51*
O=c1c2c3c(sc2nc2n1CCCC2)CCCC3,4,11,-6,48*
CCCNC(=O)C[C@H]1CC[C@@H]2[C@H](COC[C@@H](O)CN2Cc2cccc(F)c2)O1,.,.,.,0
CCOc1ccc(C(=O)C(CCC(CN(C)C)C(=O)c2ccc(OCC)cc2)CN(C)C)cc1 (stereo unspecified),-30,-29,-13,.
C[C@H](CO)N1C[C@H](C)[C@H](CN(C)S(=O)(=O)c2ccc(C#N)cc2)OCc2ccccc2-c2ccccc2C1=O,.,.,.,0
CO[C@H]1CN(C)C(=O)c2ccc(NS(=O)(=O)CC(F)(F)F)cc2OC[C@H](C)N(Cc2ccccn2)C[C@@H]1C,.,.,.,-2
COc1cc(O)c(C(CC(=O)N2CCCC2)c2ccc(N(C)C)cc2)c(OC)c1 (stereo unspecified),-2,-1,74*,9
CCOC(=O)C1(Cc2cccc(OC)c2)CCCN(C(=O)c2ccc(OC)o2)C1 (stereo unspecified),41,?,0,80*
CSc1cccc(N2CC(C(=O)NCCC3=CCCCC3)CC2=O)c1 (stereo unspecified),10,11,66*,.
CCOC(=O)C1=C(C)N=c2s/c(=C/c3cccc([N+](=O)[O-])c3O)c(=O)n2C1c1cc(OC)c(OC)c(OC)c1 (stereo unspecified),6,58*,-8,0
Cc1ccc(NC(=O)O/N=C/c2ccc(Br)cc2)cc1,-5,-4,-4,8
CC=Cc1ccc2n(c1=O)C[C@H]1[C@H](CO)[C@@H](C(=O)Nc3ccc(-c4ccccc4)cc3)N(CCC)[C@@H]21 (mixture of isomers),.,.,.,10
SMILES,HSF1 inhib,HSF1 activator,Vif inh,esBAF inh
CCOc1ccc(NC(=O)CN(c2ccc(OC)cc2)S(C)(=O)=O)cc1,17,28,-1,67*
Cc1c(C)c2ccc(OCC(=O)Nc3ccccn3)c(C)c2oc1=O,-88*,-91,-19,-85
Cc1noc(C)c1NC(=O)Nc1ccc2c(c1)C(=O)N(C)[C@@H]1CC[C@@H](CC(=O)N(C)C)O[C@H]1CO2,.,.,.,-3
O=C(COc1ccc(Cl)cc1)Nc1cccc(-c2ccc(N3CCOCC3)nn2)c1,32,55*,-15,-38
Cc1cccc(C)c1OCc1cc(C(=O)N2CCC(c3ccccc3)CC2)no1,8,19,9,34
O=C(CCCCn1c(=O)[nH]c2ccsc2c1=O)NCCc1ccccc1,-2,-17,0,3
COc1ccc(-c2cnnc(N/N=C/c3ccc(O)cc3)n2)cc1,76,101*,38,.
CC(=O)Nc1ccc(NC(=O)C(C)OC(=O)/C(C#N)=C/c2ccc(N(C)C)cc2)cc1 (stereo unspecified),21,18,124*,66*
COc1ccc(NC(=O)N(C)C[C@@H]2Oc3c(NS(=O)(=O)c4ccc(Cl)cc4)cccc3C(=O)N([C@H](C)CO)C[C@H]2C)cc1,.,.,.,2
COc1ccc(C(=O)/C=C/C(=O)N(CC(=O)NC2CCCCC2)Cc2ccccc2OC)c(O)c1,15,38,-5,.
C[C@@H]1CN([C@H](C)CO)C(=O)c2cccc(NS(=O)(=O)c3ccccc3)c2O[C@H]1CN(C)C(=O)Nc1ccc2c(c1)OCO2,.,.,.,12
CCCNC(=O)C[C@H]1CC[C@H]2[C@@H](COc3ccc(NC(=O)Nc4ccccc4F)cc3C(=O)N2C)O1,.,.,.,-7
CC(=O)c1ccc(OCc2cc(C(=O)N3CCC(c4ccncc4)CC3)no2)cc1,-3,-2,-9,1
CC1(C)C2CCC(C2)C1(C)N=C1OC(CCl)CS1 (stereo unspecified),0,11,3,1
N#Cc1c(-c2cccs2)cc(-c2cccs2)[nH]c1=O,6,7,51*,.
COc1ccc(C(=O)NCc2ccc(-c3nc4ccccc4s3)cc2)cc1OC,6,30,-4,47*
COC(=O)c1ccc(NC(=O)C2C3C=CC(C3)C2C(=O)O)cc1 (stereo unspecified),-52*,-53,-7,4
O=C(CSc1nc2ccccc2s1)Nc1ccc(Cl)c(S(=O)(=O)N2CCOCC2)c1,14,47,4,.
O=C(NC(=S)Nc1cccc(O)c1)C1CCCCC1,.,.,4,42*
COc1cccc(NC(=O)c2cc3ccccc3o/c2=N\O)c1,44,?,-4,-55
CCCCNc1nc(Nc2ccc(C)c(Cl)c2)c2cnn(C)c2n1,14,65*,-23,-6
CCc1ccc(NC(=O)C/C(C)=N/NC(=O)COc2ccc(C)cc2Br)cc1,40,59*,8,1
CNC[C@H]1OCCCC[C@@H](C)Oc2ccc(NC(=O)Nc3ccc(OC)cc3)cc2C(=O)N([C@H](C)CO)C[C@H]1C,.,.,.,-2
Cc1ccc(S(=O)(=O)Nc2cccc3cccnc23)cc1,62,81*,1,-6
C[C@H]1CN([C@@H](C)CO)C(=O)c2cccc(NC(=O)c3ccncc3)c2O[C@@H]1CN(C)Cc1ccc(-c2ccccc2)cc1,.,.,.,0
SMILES,HSF1 inhib,HSF1 activator,Vif inh,esBAF inh
O=[N+]([O-])c1cc(-n2cnnn2)ccc1N1CCC(Cc2ccccc2)CC1,7,1,78*,-9
COc1ccc(CN(C)C[C@H]2OCCCC[C@H](C)Oc3ccc(NC(=O)Nc4c(C)noc4C)cc3C(=O)N([C@@H](C)CO)C[C@@H]2C)cc1,.,.,.,-1
CN(C)CC(=O)Nc1ccc2c(c1)[C@@H]1C[C@@H](CC(=O)N3CCOCC3)O[C@H](CO)[C@@H]1O2,.,.,.,-1
CC(C)(C)c1ccc(C(=O)NCCCNC(=O)c2cccnc2)cc1,10,5,-21,47*
C[C@@H]1CN([C@@H](C)CO)C(=O)c2cc(C#C[C@@H](C)O)cnc2O[C@@H]1CN(C)C(=O)c1ccncc1,.,.,.,-1
COc1ccc(C2=CC(=O)C[C@H](c3ccc(OC)cc3)C2)cc1,.,.,17,38
COc1ccc(/C=C/C(=O)c2cc(Br)ccc2O)cc1OC,28,66*,-2,.
C=C(C)n1c(=O)n(Cc2ccc(C)cc2)c2ccccc21,2,-12,69*,7
COc1cccc(NC(=O)c2ccnc(N3CCC(C(=O)NCc4ccccc4OC)CC3)c2)c1,66,111*,-2,73*
CC(=O)N1N=C(c2ccc(C)cc2)CC1c1ccc2c(c1)OCO2 (stereo unspecified),27,43,3,100*
CN(C)c1ccc(C(=O)/C=C/c2ccccc2)cc1,48,74*,8,68*
